# A selection: hits, their analogues and other compounds. The true share with any hit is near 6%.
# D1 antagonist – human D1 dopamine receptor antagonism. 360,000 tested, 3.2% active. HEK293 TREx D1 cells, calcium flux, dopamine EC80; active compounds read low. activity change, negative = inhibition, % at 10 µM. AID 504652; in the data active = activity change below about -30%
# Target sequence (P21728 whole entry, looked up): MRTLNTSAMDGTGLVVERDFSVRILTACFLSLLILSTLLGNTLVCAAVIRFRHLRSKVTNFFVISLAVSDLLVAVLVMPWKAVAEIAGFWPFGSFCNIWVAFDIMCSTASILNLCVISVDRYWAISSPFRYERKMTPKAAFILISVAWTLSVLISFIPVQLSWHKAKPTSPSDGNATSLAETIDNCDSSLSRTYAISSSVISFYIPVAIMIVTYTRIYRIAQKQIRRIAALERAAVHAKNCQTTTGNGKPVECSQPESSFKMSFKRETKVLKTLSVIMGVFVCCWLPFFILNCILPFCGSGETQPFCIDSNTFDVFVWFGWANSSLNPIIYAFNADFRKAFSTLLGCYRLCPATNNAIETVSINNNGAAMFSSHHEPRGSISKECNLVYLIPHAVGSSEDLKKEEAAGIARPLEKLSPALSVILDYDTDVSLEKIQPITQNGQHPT
#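 Using tetracycline-induced force-coupled D1 Hek293 cells and a calcium dye, signals were followed for 180 s after compound, then for 180 s after EC80 dopamine, to detect inhibitors.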
# D1 agonist – human D1 receptor agonism | AID 504660 | 360,000 tested, 1% active | HEK293 T-REx D1 cells, calcium flux, agonist mode | P21728 | activation, % at 2 µM; in the data active = activation above about 30%
#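 Tetracycline-induced HEK293 TREx D1 cells, force-coupled to calcium signalling, were dye-loaded with a no-wash calcium kit. Compound was pin-added after a 10 s baseline. Fluorescence was read kinetically at 1 cycle/s for 180 s, with calcium rises flagged as agonism.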
# D3 ag – activates the human D3 dopamine receptor; P35462; D3R DiscoveRx beta-arrestin cells, luminescence, 90 min; max activation, %; 410,000 tested, 0.58% active; AID 652048; in the data active = max activation above about 30%
#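 Agonist mode: compounds and dopamine controls were applied to plated cells for 90 min at 37 degrees C after an overnight attachment at 1500 cells/well. Luminescent read-out followed 30 - 60 minutes at room temperature with DiscoveRx detection reagent.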
# DRD3 antagonist – D3 dopamine receptor (human) antagonism | P35462 | D3R cells, DiscoveRx beta-arrestin luminescence, antagonist mode; active compounds read low | max response, negative = inhibition, % | 360,000 tested, 2.5% active; in the data active = max response below about -50%; inconclusive = no clear call, values can overlap the other calls
#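 Cells plated overnight at 1500 cells/well, then exposed to library compounds with dopamine controls for 90 minutes at 37 degrees C. DiscoveRx reagent added for 30–60 minutes at room temperature; luminescence read, quantitative HTS format.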
# D1 PAM – enhances dopamine response at the human D1 receptor; HEK293 TREx D1 cells, calcium flux, dopamine EC20 potentiation; 360,000 tested, 0.036% active; potentiation, % at 10 µM; P21728; AID 504651; in the data active = potentiation above about 30%
# Numbers stand for hits; i = inactive; ? = inconclusive; nt = no result shown; ! = not active in a repeat.
SMILES,D1 antagonist,D1 agonist,D3 ag,DRD3 antagonist,D1 PAM
COc1ccc(C(CNC(=O)c2oc3ccc(Br)cc3c2C)N2CCCCC2)cc1 (stereo not drawn),i,i,i,-76,i
CCN(Cc1ccccc1)S(=O)(=O)c1ccc(C(=O)Nc2nnc(C)o2)cc1,i,i,i,i,i
COc1ccc(Br)cc1C1NC(c2ccc3c(c2)OCO3)=CC(c2cc(Cl)ccc2O)N1 (stereo not drawn),i,i,nt,nt,i
O=C(Cn1c(=O)oc2cc(S(=O)(=O)N3CCCCC3)ccc21)NCc1ccc(Cl)cc1,i,i,i,nt,i
COc1cc(OC)c(NC(=O)CCc2c(C)nc3c4c(C)cc(C)nc4nn3c2C)cc1Cl,i,i,i,nt,i
CC1CCN(CCC(=O)Nc2ccc(F)c(F)c2)CC1,i,i,i,-51,i
O=C(NCCS(=O)(=O)c1ccc(Br)cc1)c1ccc(Cl)cc1Cl,-39,i,i,i,i
C#CCCOC(=O)N1C2=NC(C(=O)OC)=C(C(=O)OC)[C@@H]3N(C)c4ccccc4[C@]23C[C@H]1CO,nt,nt,i,i,nt
CNc1cc([N+](=O)[O-])ccc1N/C=C/C(=O)c1ccc2c(c1)OCO2,i,i,i,-50,i
C=CCn1c(N)c(C(=O)OCC)sc1=S,i,i,i,i,i
O=C(CN1CCN(C(=O)C2CCCO2)CC1)Nc1ccc(Cl)cc1 (stereo not drawn),-30,i,i,i,i
Cc1cc(C(=O)CSc2n[nH]c(N)n2)c(C)n1-c1ccc2c(c1)OCO2,-40,i,i,i,i
O=C(N1CCOCC1)N1CCN(S(=O)(=O)c2ccc(Cl)cc2)C1,i,i,i,i,i
CC1CCC/C(=C\c2ccc(O)cc2)C1=O (stereo not drawn),nt,nt,i,i,nt
O=C(CSc1nnnn1Cc1ccccc1)c1ccccc1,i,i,i,-58,i
CCn1cc(C(=O)NCC2CCCO2)c(=O)c2cc(S(=O)(=O)N(C)C3CCCCC3)ccc21 (stereo not drawn),i,i,i,-51.9,i
CCCCCCCCN1C(=O)[C@H](CC(=O)NCc2cccs2)C[C@@]2(C(=O)OC)CC(C)(C)CC=C12,nt,nt,44,i,nt
Cc1ccc(C)c(N2CCN(C(=O)CCCCCn3c(=O)[nH]c4ccccc4c3=O)CC2)c1,i,i,i,nt,i
CC(C)OC(=O)/C(C#N)=C/c1cn(Cc2ccccc2)c2ccccc12,i,i,i,i,i
CSc1ccc(CN2CCC(C)(Oc3ccccc3F)C2)cc1 (stereo not drawn),nt,nt,i,-57,nt
CN1CCN(CCOc2ccc(Cc3ccccc3)cc2)CC1,i,i,i,i,i
CCOc1ccc(NC(=O)CSc2nc3ccsc3c(=O)n2CCC(C)C)cc1,i,i,i,nt,i
Cc1cc(-n2c(=O)[nH]c(=O)n(C)c2=O)ccc1Oc1ccc(S(=O)(=O)C(F)(F)F)cc1,nt,nt,i,nt,nt
COc1ccccc1NC(=O)CSc1nnc(-c2ccccc2C)o1,i,i,i,nt,i
C=CCn1c(SCC(=O)c2c(N)n(CCC)c(=O)n(C)c2=O)nnc1-c1ccncc1,-32,i,i,i,i
SMILES,D1 antagonist,D1 agonist,D3 ag,DRD3 antagonist,D1 PAM
CN(C)CCNc1ccc(Cl)cc1[N+](=O)[O-],i,i,i,i,i
CN(Cc1ccc2c(c1)CCCN2C)C(=O)[C@H]1O[C@@H](n2cnc3c(N)ncnc32)[C@H](O)[C@@H]1O,nt,nt,i,i,nt
COc1cc2c(c(OC)c1OC)-c1c(cc3c(c1OC)OCO3)C1OC2[C@@H](C)[C@H]1C (stereo partly drawn),-46,i,i,i,i
Cc1cc(C=C2C(=O)c3ccccc3C2=O)c(C)n1-c1ccccc1,i,33.2,i,i,i
CN1C/C(=C/c2cccnc2)C(=O)/C(=C/c2cccnc2)C1,i,i,i,-55,i
Cc1cc2c(C)nc(N/N=C/c3ccc([N+](=O)[O-])cc3)nc2o1,i,i,i,i,i
Cc1nn(CCCC(=O)NCc2ccccc2)c(=O)c2cc3sccc3n12,-32.2,i,i,nt,i
S=C(NCC1CCCO1)Nc1ccc(Nc2ccccc2)cc1 (stereo not drawn),-34,i,i,i,i
Oc1ccc(NC(=S)Nc2ccccc2)cc1,i,i,i,i,i
Cc1ccc(NC(=O)CCSc2nc(-c3ccc4c(c3)OCO4)cc(C(F)(F)F)n2)c(C)c1,i,i,56,nt,i
C/C=C1\NC(=O)[C@H]2CSSCC/C=C/[C@H](CC(=O)N[C@H](C(C)C)C(=O)N2)OC(=O)C(C(C)C)NC1=O (stereo partly drawn),nt,nt,i,nt,nt
Cc1ccc(S(=O)(=O)Nc2cc(-c3ccccc3)nn2C)cc1,i,i,i,i,i
CSCCCN1CCCC(CO)(Cc2ccc(F)cc2)C1 (stereo not drawn),i,i,i,i,i
COC(=O)c1cc(Cl)c(NC(=O)c2ccc(C(C)(C)C)cc2)cc1OC,i,i,70,i,i
Cc1cc2c(s1)c1cnn(Cc3ccc(OC(F)F)cc3)c(=O)c1n2C,i,i,nt,nt,i
O=C(NCc1ccccc1F)C1CCCN(c2cnccn2)C1 (stereo not drawn),-34.8,i,i,i,i
COc1ccc(S(=O)(=O)N(CCc2ccccc2)CC(=O)Nc2ccc(C)c(C)c2)cc1OC,i,i,i,nt,i
Cc1cccc(Nc2nn3c(=O)c4ccccc4nc3s2)c1,i,i,i,i,i
COc1cc([N+](=O)[O-])ccc1-c1ccc(/C=N\n2cnnc2)o1,i,i,i,i,i
COc1cccc(OC)c1CN1CCCC(C(=O)c2ccccc2SC)C1 (stereo not drawn),-57,i,i,?,i
N#Cc1ccc(N)cc1OCCCN1CCCCC1,nt,nt,i,-52,nt
COc1ccc(CNC(=O)CSc2nnc3nc(C)cc(C)n23)cc1OC,i,i,i,i,i
O=C(Cc1ccc(F)cc1)N1CCN(c2ccc([N+](=O)[O-])cc2)CC1,-55,i,i,i,i
C[C@H](CO)N1C[C@H](C)[C@@H](CN(C)C(=O)NC2CCCCC2)Oc2ccc(NC(=O)Nc3ccc(C(F)(F)F)cc3)cc2C1=O,nt,nt,54,i,nt
CCn1cnc2c(Nc3cc(F)cc(F)c3)nc(C(=O)COc3c(F)c(F)cc(F)c3F)nc21,i,i,nt,nt,i
SMILES,D1 antagonist,D1 agonist,D3 ag,DRD3 antagonist,D1 PAM
O=C1NC2(NN1c1ccccc1)C1CC3CC(C1)CC2C3 (stereo not drawn),i,43,i,?,i
CC1(C(=O)NCc2ccccc2)CN(S(C)(=O)=O)CC(=O)N1Cc1cccs1 (stereo not drawn),nt,nt,i,i,nt
O=C(CSc1nnc(CNC(=O)c2ccc(F)cc2)o1)c1ccccc1,-31.0,i,i,i,i
COC(=O)c1ccc(CN(c2ccccn2)S(=O)(=O)c2ccccc2)cc1,-36.0,i,i,i,i
Cc1cc(C)c(C)c(S(=O)(=O)Nc2cccc(-n3cnnn3)c2)c1C,-33.2,i,i,i,i
CCN(CC)S(=O)(=O)c1ccc2[nH]cc(C(=O)NCCC3=CCCCC3)c(=O)c2c1,-34.5,i,i,i,i
Cc1cccc(N(C)C(=S)Oc2ccc3c(c2)CCC3)c1,nt,nt,i,nt,nt
Cn1c(-c2ccc(F)c(F)c2)cc2onc(-c3ccccc3)c2c1=O,i,i,35,i,i
Cc1cc(C(=O)Nc2ccccn2)no1,i,i,33,i,i
O=C(C1CC1)N1CCN=C1SCc1ccccc1Cl,i,i,i,-60,nt
CC(C)[C@H](NC(=O)OCc1ccccc1)C(=O)OCC(=O)NCCc1ccccc1,i,i,i,i,i

# From PubChem BioAssay
